Measured values: PubChem BioAssay (NCI)
This is part of a sample that, as a whole, favours compounds with a hit. Of some 83,000 tested, about 20% had one in any assay.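 In brief: 96-well plates, 48 h treatment, single concentration, percent growth endpoint.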 Unmarked numbers belong to inactive results. Active and inactive are the calls of the source. Rule for the calls: active = growth percent below 10; inactive = the rest.

Assays:
Assay in all cases: NCI-60 one-dose screen, 48 h (100 = growth as untreated, 0 = no growth, -100 = all killed)
Details in all cases: 10 µM unless noted
HCT-15 colon = tested on: HCT-15 colon
HT29 colon = tested on: HT29 colon
SNB-75 CNS = tested on: SNB-75 CNS
SNB-19 CNS = tested on: SNB-19 CNS
U251 CNS = tested on: U251 CNS
PC-3 prostate = tested on: PC-3 prostate
SK-MEL-5 melanoma = tested on: SK-MEL-5 melanoma
UACC-62 melanoma = tested on: UACC-62 melanoma
LOX IMVI melanoma = tested on: LOX IMVI melanoma
SK-MEL-28 melanoma = tested on: SK-MEL-28 melanoma

Structure (SMILES) | growth (HCT-15 colon) | growth (HT29 colon) | growth (SNB-75 CNS) | growth (SNB-19 CNS) | growth (U251 CNS) | growth (PC-3 prostate) | growth (SK-MEL-5 melanoma) | growth (UACC-62 melanoma) | growth (LOX IMVI melanoma) | growth (SK-MEL-28 melanoma)
COC(=O)[C@@H](C)C[C@H](Cc1ccccc1)NC(=O)c1csc([C@@H](C[C@H](C(C)C)N(C)C(=O)[C@@H](NC(=O)[C@H]2CCCCN2C)C2CCCCC2)OC(C)=O)n1 | 10.8% | -0.416% (active) | 5.81% (active) | 64.5% | -19.4% (active) | 5.7% (active) | -56.2% (active) | 36.3% | 12.5% | 38%
C[C@@H]1C[C@@]2(C)[C@@H](CC[C@@H]3[C@@H]2CC[C@]2(C)C(=O)CC[C@@H]32)CC1=O | 103% | 91.8% | 86.2% | 96.7% | 101% | 97.3% | 114% | 99.4% | 98.5% | 76.7%
COC(=O)[C@@H](C)C[C@H](Cc1ccc(F)cc1)NC(=O)c1csc([C@@H](C[C@H](C(C)C)N(C)C(=O)[C@@H](NC(=O)[C@H]2CCCCN2C)C2CC2)OC(C)=O)n1 | 12.4% | 0.34% (active) | 54.3% | 36.5% | 5.77% (active) | 28.7% | -20.7% (active) | 43.3% | 23.9% | 59%
Cc1sc2c(c1C)C(c1ccc(Cl)cc1)=N[C@@H](CC(=O)OC(C)(C)C)c1nnc(C)n1-2 | 12.9% | 18% | 18.6% | 45.4% | 52.4% | 53.3% | 21.1% | 26.9% | 7.81% (active) | 38.4%
CNC(=O)Oc1ccc(C(C)(C)C)cc1OC(=O)NC | 90.5% | 88.8% | 91% | 101% | 92.3% | 94% | 98.9% | 99.6% | 92.4% | 107%
COc1cc2c(cc1OCCCCn1c(-c3cccs3)nc3ccccc31)N=C[C@@H]1CCCN1C2=O | -11.9% (active) | 2.34% (active) | -65.4% (active) | 10.5% | -2.52% (active) | -4.05% (active) | -80% (active) | -91.1% (active) | -48.9% (active) | -37.4% (active)
C[C@]12CCc3sc(-c4ccccc4O)nc3C1=CC[C@@H]1[C@@H]2CC[C@]2(C)C(=O)CC[C@@H]12 | 98% | 104% | 95.5% | 101% | 102% | 98.9% | 110% | 94.3% | 104% | 113%
O=C1OCCC1Br (centres undefined) | 98.7% | 97.3% | 89.9% | 104% | 92.2% | 99.5% | 103% | 103% | 97.4% | 99.5%
O=c1[nH]cc(N(CCCl)CCCl)c(=O)[nH]1 | 75.6% | 63.4% | 62.9% | 65.1% | 64.7% | 49.5% | 82% | 64% | 46% | –
O=C(c1cccc(O)c1O)c1cn(Cc2ccc(F)cc2)c2cccc(O)c12 | 27.8% | 94.5% | 55.3% | 37.3% | 31% | 39.2% | 25.4% | 9.18% (active) | 29.3% | 39.2%
O=C1OCC2=C1C(c1ccccc1)c1cc3c(cc1N2)OCO3 (centres undefined) | 10.9% | 4.87% (active) | 45.9% | 36.2% | 9.54% (active) | 25.9% | -39.6% (active) | 31% | 26.2% | 64.2%
O=C1NC(=O)C(=Cc2ccc(OCCCCC3CCCCC3)c(Cl)c2)C(=O)N1 | 98.5% | 92.3% | 96.2% | 100% | 81.7% | 88.4% | 98.3% | 98.3% | 56.1% | 111%
NC(N)=N/N=C\c1c[nH]c2ccc(Br)cc12 | 105% | 92.3% | 72.6% | 67.1% | 32.9% | 72.2% | 67.6% | 101% | 93.7% | 100%
ClCCN(CCCl)c1ccc(/C=N\N=C\c2ccc(N(CCCl)CCCl)cc2)cc1 | 37.3% | 39.3% | 72.1% | 69.2% | 47.4% | 34.3% | 49.7% | 24.5% | 10.7% | 61.3%
COC(=O)[C@H](Cc1c[nH]c2ccccc12)NC(=O)[C@@H](OC)[C@@H]1Cc2cc3cc(OC4CC(OC5CC(O)C(O)C(C)O5)C(O)C(C)O4)c(C)c(O)c3c(O)c2C(=O)[C@H]1OC1CC(OC2CC(OC3CC(C)(O)C(O)C(C)O3)C(O)C(C)O2)C(O)C(C)O1 (some centres undefined) | 15.9% | 4.98% (active) | -88.5% (active) | 7.09% (active) | 6.13% (active) | -10.4% (active) | -72.1% (active) | -52.7% (active) | -3.17% (active) | -27.9% (active)
[Au+].[N-]=C=O.c1ccc(CN2[CH-]N(Cc3ccccc3)C(c3ccccc3)=C2c2ccccc2)cc1 | 51.9% | 88.4% | 79.2% | 58.7% | 47.8% | 84.1% | 96.9% | 78% | 94.7% | 92.8%
ClCCN(CCCl)c1ccc(/C=N/Nc2ncnc3nc[nH]c23)cc1 | 95% | 77.5% | 72.7% | 82% | 67.6% | 232% | 75% | 74% | 65.8% | 117%
CC(CC1CCCCC1)NCc1ccccc1 (centres undefined) | 94.4% | 93.2% | 100% | 100% | 106% | 88.6% | 99.1% | 93.3% | 83.7% | 103%
[Cl][Hg][c]1cc(Br)cc(Br)c1 | 38.2% | 46.4% | 21.6% | 17% | -55.9% (active) | 50.3% | 22.1% | 47% | 9.91% (active) | 59.5%
c1cnc2[nH]cc(-c3csc(-c4cn(CCCCN5CCOCC5)c5ccccc45)n3)c2c1 | 5.17% (active) | -44.6% (active) | 35.4% | 57.5% | 20% | 25.9% | 51.2% | 68.9% | 20.8% | -71.1% (active)
O[C@H](CN1CC1)[C@@H](O)CN1CC1 | 79.9% | 72.5% | 70.6% | 74.5% | 60.3% | 75.8% | 75.3% | 72.4% | 44.6% | 106%
Cc1c(O)c(CN(CCCl)CCCl)cc(CN(CCCl)CCCl)c1O | 82.7% | 70.8% | 78.9% | 99.7% | 81.6% | 65.8% | 91.7% | 89.1% | 77.4% | 102%
CCCCCN(CCCCC)CC(O)c1cc(Cl)ccc1OC (centres undefined) | 31.3% | 11.8% | 84.8% | 56.7% | 38.3% | 24.5% | 37.7% | 62.3% | 14.5% | 51.7%
O=C1NC(=O)C(=Cc2cn(CCCCCCn3c4ccccc4c(=O)c4ccccc43)c3ccccc23)C(=O)N1 | 75.1% | 97.2% | 94.5% | 86% | 90.4% | 84% | 90.5% | 63.5% | 83.8% | 102%
O=[N+]([O-])CC(O)C(Cl)(Cl)Cl (centres undefined) | 102% | 111% | 81.1% | 106% | 99.1% | 94.9% | 107% | 107% | 99.8% | 102%
O=NNc1ccccn1 | 40.2% | 34.3% | 95.5% | 101% | 80.1% | 82.9% | 99.3% | 85.9% | 71.1% | 100%
